From PubChem BioAssay (Tox21)
Results filed as inconclusive are left out. The source made the active and inactive calls. Calls follow the shape of the dose curve; as a rule, active = well fitted activation curve with a large enough effect in the repeat runs; inconclusive = weak or mixed curves; inactive = flat fitted curve, though single readings scatter.

Experiment: A CellTox Green Cytotoxicity Assay to monitor cytotoxicity in HepG2 cells - 8 hour (AID 1224890); also: nearly all actives have a fitted effect of over 45% in size
Conditions: CellTox Green fluorescence; series mostly up to 76.8 µM; cytotoxicity increase: at the top concentration
Text: National Center for Advancing Translational Sciences [NCATS]
NIH Chemical Genomics Center [NCGC]
U.S. Environmental Protection Agency [EPA]
National Institutes of Environmental Health Sciences [NIEHS]
National Toxicology Program [NTP]
Cell-based models are critical for drug discovery. Determining the natural cytotoxic effects resulting from test compounds is an essential research activity. A CellTox Green Cytotoxicity Assay to monitor cytotoxicity in real time of continues cell culture during 40 hours of the compound treatment was used to screen Tox21 10K library compounds in HepG2 cells. CellTox Green Cytotoxicity Assay is a nonlytic, homogeneous, biofluorescent method to measure cytotoxicity in cell culture after experimental manipulation. The assay system uses a proprietary asymmetric cyanine dye that is excluded from viable cells but preferentially stains the dead cell's DNA. […] Viable cells produce no appreciable increases in fluorescence. Therefore, the fluorescence signal produced by the binding interaction with dead cell DNA is proportional to cytotoxicity.
The mixture of HepG2 cell suspension and reagents were dispensed at 600cells/6 ul/well in 1536-well tissue culture treated black solid bottom plates using a Multidrop dispenser. After the assay plates were incubated at a 37 C/5% CO2 incubator for 5 hours, 23 nL of compounds dissolved in DMSO, positive and negative controls was transferred to the assay plate by a pintool work station. The plates were incubated at 37 C for 40 hours. The fluorescence intensity were measured at 0h, 8h, 16h, 24h, 32h and 40h time points using ViewLux plate reader during compound treatment.
% is scaled to controls: 0 for no effect and ±100 for the full control effect; potency is read from the fitted curve at half-maximal effect.

Question: For `Cc1sccc1Br`, which “cytotoxicity increase” value is on record?
Answer: The value was -12.9% [at 35.3 µM] (inactive).

Question: Which “cytotoxicity increase” value does the source give for `COc1c(N2C[C@@H]3CCCN[C@@H]3C2)c(F)cc2c(=O)c(C(=O)O)cn(C3CC3)c12` here?
Answer: The value was -1.55% [at 35.3 µM] (inactive).

Question: For `O=C(O)CN(CCOCCOCCN(CC(=O)O)CC(=O)O)CC(=O)O`, which cytotoxicity increase is on record?
Answer: Its cytotoxicity increase is -22.5% [at 0.29 µM] (inactive).

Question: Which “cytotoxicity increase” value does the source give for `COC(=O)c1cc(C(=O)OC)cc(S(=O)(=O)O)c1` here?
Answer: The value was -11.5% (inactive).

Question: For `N[C@H]1CN(c2c(F)cc3c(=O)c(C(=O)O)cn(C4C[C@H]4F)c3c2Cl)CC12CC2` (stereo not given in full), which “cytotoxicity increase” value is on record?
Answer: Its value is 2.3% [at 35.3 µM] (inactive).

Question: For `O=C1CC2CC1C1CCCC21` (stereo not given), which “cytotoxicity increase” value is on record?
Answer: Its value is -6.45% (inactive).

Question: For `Nc1cc(=O)[nH]c(N)n1`, which “cytotoxicity increase” value is on record?
Answer: Its value is -2.06% [at 35.3 µM] (inactive).

Question: For `CN(C)CCCSc1ccccc1NC(=O)/C=C/c1ccccc1`, which Potency is on record?
Answer: The Potency was 19 µM (active).

Question: For `Cc1cc2c(cc1S(N)(=O)=O)S(=O)(=O)CCC2`, which “cytotoxicity increase” value is on record?
Answer: Its value is 1.13% [at 35.3 µM] (inactive).

Question: For `Nc1c[n+](N2CCOCC2)no1`, which “cytotoxicity increase” value is on record?
Answer: Its value is -9.98% [at 35.3 µM] (inactive).

Question: For `O=c1cc(CO)occ1O`, which “cytotoxicity increase” value is on record?
Answer: Its value is -7.33% [at 35.3 µM] (inactive).

Question: For `CCc1cccc2c(CCO)c[nH]c12`, which “cytotoxicity increase” value is on record?
Answer: Its value is 4.9% [at 35.3 µM] (inactive).

Question: For `O=C1CCCN1C1CCCCC1`, which “cytotoxicity increase” value is on record?
Answer: The value was 5.48% (inactive).

Question: Which “cytotoxicity increase” value does the source give for `CC(=O)CC(C)C` here?
Answer: The value was 2.78% (inactive).

Question: Which “cytotoxicity increase” value does the source give for `CC(C)OC(=O)c1ccccc1` here?
Answer: Its value is -4.4% (inactive).

Question: With `Nc1c2c(nc3ccccc13)CCCC2O` (stereo not given) as the compound, how does the “cytotoxicity increase” value read?
Answer: The value was -1.72% [at 35.3 µM] (inactive).

Question: For `O=C1NC(=O)[C@@]2(CCOc3ccc(F)cc32)N1`, which “cytotoxicity increase” value is on record?
Answer: Its value is -6.44% [at 35.3 µM] (inactive).

Question: With `Nc1nc2c(ncn2COC(CO)CO)c(=O)[nH]1` as the compound, how does the “cytotoxicity increase” value read?
Answer: Its value is -24.5% [at 35.3 µM] (inactive).

Question: With `CC(C)NCC(O)c1ccc(NS(C)(=O)=O)cc1` (stereo not given) as the compound, how does the “cytotoxicity increase” value read?
Answer: The value was 2.39% (inactive).

Question: Which “cytotoxicity increase” value does the source give for `NS(=O)(=O)c1ccc(C(=O)O)cc1` here?
Answer: Its value is -21.3% [at 35.3 µM] (inactive).

Question: For `CN1CCCC1`, which “cytotoxicity increase” value is on record?
Answer: Its value is 0.32% (inactive).

Question: With `O=C(CCCN1CCC(O)(c2cccc(C(F)(F)F)c2)CC1)c1ccc(F)cc1` as the compound, how does the “cytotoxicity increase” value read?
Answer: Its value is 3.72% [at 35.3 µM] (inactive).

Question: Which “cytotoxicity increase” value does the source give for `CCOC(=O)CCC(C)=O` here?
Answer: The value was -2.5% (inactive).

Question: With `CC(C)(C)c1ccc(O)c(O)c1` as the compound, how does the Potency read?
Answer: Its Potency is “inactive”.

Question: With `Oc1ccc(C2CNCCc3c2cc(O)c(O)c3Cl)cc1` (stereo not given) as the compound, how does the “cytotoxicity increase” value read?
Answer: Its value is -3.47% [at 35.3 µM] (inactive).

Question: For `CCOC(=O)C(=O)OCC`, which “cytotoxicity increase” value is on record?
Answer: Its value is -12.5% (inactive).

Question: Which “cytotoxicity increase” value does the source give for `CC(C)(O)C#CC(C)(C)O` here?
Answer: Its value is -0.474% (inactive).

Question: With `CCN(CC)CCOCCOC(=O)C1(c2ccccc2)CCCC1` as the compound, how does the “cytotoxicity increase” value read?
Answer: The value was 3.16% [at 35.3 µM] (inactive).

Question: With `CO[C@]12C[C@@H](COC(=O)c3cncc(Br)c3)CN(C)[C@@H]1Cc1cn(C)c3cccc2c13` as the compound, how does the Potency read?
Answer: Its Potency is 26.8 µM (active).

Question: Which “cytotoxicity increase” value does the source give for `CC1(C)CO[C@@H](CC(=O)O)CN1` here?
Answer: Its value is -12.6% [at 35.3 µM] (inactive).

Question: For `CCC=O`, which “cytotoxicity increase” value is on record?
Answer: The value was -1.13% (inactive).

Question: With `C=COCC1CCC(CO)CC1` (stereo not given) as the compound, how does the “cytotoxicity increase” value read?
Answer: The value was 0.541% (inactive).

Question: For `OC1CCCCC1c1ccccc1` (stereo not given), which “cytotoxicity increase” value is on record?
Answer: Its value is -1.53% (inactive).

Question: With `CCc1ccc(O)c(OC)c1` as the compound, how does the “cytotoxicity increase” value read?
Answer: Its value is -6.96% (inactive).

Question: Which “cytotoxicity increase” value does the source give for `Cc1cnc(NS(=O)(=O)c2ccc(N)cc2)nc1` here?
Answer: Its value is -5.49% [at 35.3 µM] (inactive).

Question: Which “cytotoxicity increase” value does the source give for `COC(=O)CC(C)=O` here?
Answer: The value was -11.7% (inactive).

Question: Which cytotoxicity increase does the source give for `Cc1cccn2c(=O)c(-c3nnn[nH]3)cnc12` here?
Answer: Its cytotoxicity increase is 3.76% [at 15.8 µM] (inactive).

Question: With `C[N+](C)(C)CCCCCC[N+](C)(C)C` as the compound, how does the Potency read?
Answer: The Potency was “inactive”.

Question: For `CC(=O)OCC(CCn1cnc2cnc(N)nc21)COC(C)=O`, which “cytotoxicity increase” value is on record?
Answer: Its value is -8.21% [at 35.3 µM] (inactive).

Question: For `COC(=O)C1=C(C)NC(C)=C(C(=O)OC)C1c1ccccc1[N+](=O)[O-]`, which Potency is on record?
Answer: Its Potency is “inactive”.
